Experimental data reported in PubChem BioAssay (NCI).
The panel holds about 79,000 compounds, 15% with a hit somewhere; the sample as a whole holds those more often. Activity calls are given as the source filed them. No stated cut-off is given here; in the data, active means growth inhibition above about 70%; inactive means the rest.

Legend:
[1] = NCI Yeast Anticancer Drug Screen. Data for the rad52 strain (AID 147);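 further: 0% = growth of vehicle-treated control cultures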; details: S. cerevisiae rad52 mutant growth inhibition, active compounds read high
Outline: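 Vehicle-treated cultures served as the reference for growth inhibition of compound-exposed yeast bearing a DNA repair mutation.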

[2] = NCI Yeast Anticancer Drug Screen. Data for the wt1 strain (AID 149);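 further: 0% = growth of vehicle-treated wt1 cultures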; details: S. cerevisiae wt1 strain (SPY 50644) growth inhibition, active compounds read high
Outline: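 Vehicle-normalised growth inhibition; strain wt1; compound exposure.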

[3] = NCI Yeast Anticancer Drug Screen. Data for the rad50EPP+ strain (AID 151);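 further: 0% = growth of vehicle-treated control cultures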; details: S. cerevisiae rad50 mutant strain, active compounds read high
Outline: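 In this screen, rad50EPP+ yeast were exposed to compounds. Growth inhibition was scored against vehicle-treated controls.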

[4] = NCI Yeast Anticancer Drug Screen. Data for the mgt1 strain (AID 153); details: S. cerevisiae mgt1 mutant growth inhibition, active compounds read high
Outline: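 mgt1 strain exposed; growth vs vehicle control recorded as inhibition.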

[5] = NCI Yeast Anticancer Drug Screen. Data for the rad50 strain (AID 155);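 further: 0% = growth of vehicle-only cultures of the same strain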; details: S. cerevisiae rad50 strain growth inhibition, active compounds read high
Outline: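 A DNA repair-deficient yeast mutant serves as the test organism; compound-induced growth inhibition is calculated against vehicle-treated cells.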

[6] = NCI Yeast Anticancer Drug Screen. Data for the mec2-1 strain (AID 157); details: S. cerevisiae mec2-1 strain, active compounds read high
Outline: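 Vehicle-treated cultures served as reference for growth inhibition of compound-exposed mec2-1 yeast.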

[7] = NCI Yeast Anticancer Drug Screen. Data for the rad14 strain (AID 159);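 further: 0% = growth of vehicle-treated control cultures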; details: S. cerevisiae rad14 strain growth inhibition, active compounds read high
Outline: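 Vehicle-treated cultures served as the baseline for growth inhibition of a DNA repair-mutant yeast strain exposed to each compound.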

[8] = NCI Yeast Anticancer Drug Screen. Data for the sgs1 mgt1 strain (AID 161);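 further: 0% = growth of cultures given vehicle only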; details: S. cerevisiae sgs1 mgt1 strain, active compounds read high
Outline: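 Read-out: growth inhibition vs vehicle controls. Cells: mutant yeast strain deficient in DNA damage repair.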

[9] = NCI Yeast Anticancer Drug Screen. Data for the CLN2oe strain (AID 163);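 further: 0% = growth of vehicle-only control cultures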; details: S. cerevisiae CLN2oe strain, active compounds read high
Outline: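 Inhibition relative to vehicle-treated yeast is reported. Cells: strain with genetic alteration in cell-cycle control, grown with compound.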

[10] = NCI Yeast Anticancer Drug Screen. Data for the cln2 rad14 strain (AID 165);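 further: 0% = growth equal to vehicle treated cultures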; details: S. cerevisiae cln2 rad14 strain, active compounds read high
Outline: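 Each compound was tested on cln2 rad14 yeast. Inhibition of growth was calculated against vehicle-exposed controls.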

[11] = NCI Yeast Anticancer Drug Screen. Data for the bub3 strain (AID 167); details: S. cerevisiae bub3 mutant strain, active compounds read high
Outline: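 Inhibition values come from growth of compound-treated mutant yeast normalised to vehicle-treated controls.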

[12] = NCI Yeast Anticancer Drug Screen. Data for the mlh1 strain (AID 171);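 further: 0% = growth of vehicle-treated control cultures of the same strain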; details: S. cerevisiae mlh1 strain growth inhibition, active compounds read high
Outline: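 Vehicle-normalised growth inhibition of a repair- or checkpoint-altered yeast strain following compound treatment.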

[13] = NCI Yeast Anticancer Drug Screen. Data for the sgs1 strain (AID 173);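 further: 0% = growth of vehicle-only control cultures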; details: S. cerevisiae sgs1 mutant, active compounds read high
Outline: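 Screen format: yeast with repair or checkpoint alterations, compound exposure, growth read relative to vehicle.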

[14] = NCI Yeast Anticancer Drug Screen. Data for the mlh1 rad18 strain (AID 175); details: S. cerevisiae mlh1 rad18 strain growth inhibition, active compounds read high
Outline: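 Vehicle-treated cultures served as the reference for growth inhibition in a yeast strain carrying DNA damage repair alterations exposed to each compound.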

[15] = NCI Yeast Anticancer Drug Screen. Data for the rad18 strain (AID 177); details: S. cerevisiae rad18 mutant growth inhibition, active compounds read high
Outline: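 Test articles were incubated with altered yeast defective in DNA damage repair. Results are given as inhibition of growth versus vehicle.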

[16] = at 5.0 µM (retest, dose inferred, filed as 0.5)
[17] = at 50.0 µM (retest, dose inferred, filed as 5.0)

Measured: growth inhibition

Cc1cc(O)c(C(C)C)cc1SC#N
inactive: [1]; at 1.2 µM 2% | [1]; at 3.7 µM -12% | [1]; at 11.0 µM 62% | [1]; at 33.0 µM 34% | [2]; at 1.2 µM -15% | [2]; at 3.7 µM 1% | [2]; at 11.0 µM 43% | [2]; at 33.0 µM 36% | [3]; at 1.2 µM -12% | [3]; at 3.7 µM -5% | [3]; at 11.0 µM 1% | [3]; at 33.0 µM 10% | [4]; at 1.2 µM -3% | [4]; at 3.7 µM -13% | [4]; at 11.0 µM 54% | [4]; at 33.0 µM 40% | [5]; at 1.2 µM -24% | [5]; at 3.7 µM -15% | [5]; at 11.0 µM 67% | [5]; at 33.0 µM 19% | [6]; at 1.2 µM -26% | [6]; at 3.7 µM -25% | [6]; at 11.0 µM 68% | [6]; at 33.0 µM 24% | [7]; at 1.2 µM -4% | [7]; at 3.7 µM 0% | [7]; at 11.0 µM 55% | [7]; at 33.0 µM 46% | [8]; [16] -5% | [9]; at 1.2 µM 12% | [9]; at 3.7 µM -17% | [9]; at 11.0 µM 68% | [9]; at 33.0 µM 54% | [10]; [16] 65% | [11]; at 1.2 µM 3% | [11]; at 3.7 µM 50% | [11]; at 33.0 µM 34% | [12]; at 1.2 µM -19% | [12]; at 3.7 µM -5% | [12]; at 11.0 µM 58% | [12]; at 33.0 µM 33% | [13]; at 1.2 µM -30% | [13]; at 3.7 µM -24% | [13]; at 11.0 µM 65% | [13]; at 33.0 µM 28% | [15]; at 1.2 µM 12% | [15]; at 3.7 µM 2% | [15]; at 11.0 µM 59% | [15]; at 33.0 µM 40%
active: [1]; at 100.0 µM 98% | [2]; at 100.0 µM 99% | [3]; at 100.0 µM 89% | [4]; at 100.0 µM 99% | [5]; [16] 91% | [5]; [17] 98% | [5]; at 50.0 µM 89.1% | [5]; at 100.0 µM 98% | [6]; [16] 96% | [6]; [17] 99% | [6]; at 50.0 µM 91.1% | [6]; at 100.0 µM 98% | [7]; at 100.0 µM 99% | [8]; [17] 97% | [8]; at 50.0 µM 91.9% | [9]; at 100.0 µM 98% | [10]; [17] 98% | [10]; at 50.0 µM 90.3% | [11]; [16] 72% | [11]; at 11.0 µM 91% | [11]; [17] 98% | [11]; at 50.0 µM 90.5% | [11]; at 100.0 µM 98% | [12]; at 100.0 µM 98% | [13]; at 100.0 µM 98% | [14]; [16] 81% | [14]; [17] 99% | [14]; at 50.0 µM 89% | [15]; at 100.0 µM 98%

CC(C)OC(=O)NNc1c(Cl)cc(Cl)cc1Cl
inactive: [1]; at 1.2 µM -2% | [1]; at 3.7 µM -2% | [1]; at 11.0 µM 2% | [1]; at 33.0 µM 6% | [1]; at 100.0 µM 5% | [2]; at 1.2 µM -2% | [2]; at 3.7 µM -3% | [2]; at 11.0 µM -4% | [2]; at 33.0 µM -3% | [2]; at 100.0 µM -5% | [3]; at 1.2 µM 10% | [3]; at 3.7 µM 31% | [3]; at 11.0 µM 49% | [4]; at 1.2 µM -2% | [4]; at 3.7 µM -2% | [4]; at 11.0 µM 2% | [4]; at 33.0 µM 8% | [4]; at 100.0 µM 5% | [5]; at 1.2 µM -2% | [5]; at 3.7 µM 7% | [5]; [16] 18% | [5]; at 11.0 µM 18% | [5]; at 33.0 µM 16% | [5]; [17] 28% | [5]; at 50.0 µM 2.75% | [5]; at 100.0 µM 13% | [6]; at 1.2 µM -3% | [6]; at 3.7 µM -3% | [6]; [16] 0% | [6]; at 11.0 µM 0% | [6]; at 33.0 µM 1% | [6]; [17] 10% | [6]; at 50.0 µM 3.15% | [6]; at 100.0 µM 0% | [7]; at 1.2 µM -4% | [7]; at 3.7 µM -2% | [7]; at 11.0 µM 2% | [7]; at 33.0 µM 7% | [7]; at 100.0 µM 7% | [8]; [16] 4% | [8]; [17] 24% | [8]; at 50.0 µM 15.2% | [9]; at 1.2 µM 1% | [9]; at 3.7 µM 5% | [9]; at 11.0 µM 14% | [9]; at 33.0 µM 19% | [9]; at 100.0 µM 18% | [10]; [16] 14% | [10]; [17] 21% | [10]; at 50.0 µM 12.3% | [11]; at 1.2 µM 26% | [11]; at 3.7 µM 38% | [11]; [16] 36% | [11]; at 11.0 µM 58%
active: [3]; at 33.0 µM 74% | [3]; at 100.0 µM 79% | [11]; at 33.0 µM 76% | [11]; [17] 82% | [11]; at 50.0 µM 93.2% | [11]; at 100.0 µM 81%
